Compounds with a hit are over-represented: about 6% of the library has one in this group of screens.
D3 ag: D3 dopamine receptor (human) agonism. AID 652048. P35462. 410,000 compounds, 0.58% hits. D3R DiscoveRx beta-arrestin cells, luminescence, 90 min. max activation, %; in the data active = max activation above about 30%; also: 0% is about no effect
Target sequence (P35462 whole entry, looked up): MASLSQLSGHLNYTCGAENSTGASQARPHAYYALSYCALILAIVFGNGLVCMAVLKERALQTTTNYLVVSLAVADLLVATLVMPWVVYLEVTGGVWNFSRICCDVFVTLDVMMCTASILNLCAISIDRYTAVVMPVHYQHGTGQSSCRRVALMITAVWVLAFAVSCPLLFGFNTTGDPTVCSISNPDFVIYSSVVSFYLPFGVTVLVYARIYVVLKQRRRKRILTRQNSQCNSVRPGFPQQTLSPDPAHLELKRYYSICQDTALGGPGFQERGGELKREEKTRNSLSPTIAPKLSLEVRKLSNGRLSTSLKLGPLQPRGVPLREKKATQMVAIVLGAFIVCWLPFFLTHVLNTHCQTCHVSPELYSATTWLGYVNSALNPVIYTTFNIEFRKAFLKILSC
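Agonist-mode cell screen: cells plated at 1500/well and incubated overnight at 37 °C, then exposed to library compounds for 90 min at 37 °C. Detection reagent was added for 30–60 min at room temperature, and luminescence was read.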
D1 antag: antagonists of human D1 dopamine receptor; P21728; HEK293 TREx D1 cells, calcium flux, dopamine EC80; hits give low values; activity change, negative = inhibition, % at 10 µM; 360,000 compounds, 3.2% hits; AID 504652; in the data active = activity change below about -30%; also: % is scaled to controls: 0 for no effect and ±100 for the full control effect
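Calcium flux readout: force-coupled, inducible Hek293 Trex D1 line, cells induced overnight at 30 C with tetracycline, dye-loaded 30–90 min at RT. Antagonism scored against EC80 dopamine challenge given 180 s after compound.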
D1 ag: activates the human D1 dopamine receptor; activation, % at 2 µM; 360,000 compounds, 1% hits; HEK293 T-REx D1 cells, calcium flux, agonist mode; P21728; in the data active = activation above about 30%; also: 0% is about no effect
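Tetracycline-induced HEK293 TREx D1 cells, force-coupled to calcium signalling, were dye-loaded with a no-wash calcium kit. Compound was pin-added after a 10 s baseline. Fluorescence was read kinetically at 1 cycle/s for 180 s, with calcium rises flagged as agonism.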
D1 PAM: human D1 dopamine receptor positive modulation | potentiation, % at 10 µM | AID 504651 | 360,000 compounds, 0.036% hits | P21728 | HEK293 TREx D1 cells, calcium flux, dopamine EC20 potentiation; in the data active = potentiation above about 30%; also: 0% is about no effect
DRD3 antagonist: D3 dopamine receptor (human) antagonism | D3R cells, DiscoveRx beta-arrestin luminescence, antagonist mode; hits give low values | P35462 | 360,000 compounds, 2.5% hits | max response, negative = inhibition, %; in the data active = max response below about -50%; also: % is scaled to controls: 0 for no effect and ±100 for the full control effect
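Cells plated overnight at 1500 cells/well, then exposed to library compounds with dopamine controls for 90 minutes at 37 degrees C. DiscoveRx reagent added for 30–60 minutes at room temperature; luminescence read, quantitative HTS format.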
An asterisk follows results filed as active.

c1ccc(COc2ncnc3c2ncn3CCCN2CCN(c3ncccn3)CC2)cc1 was read as D3 ag 23.6 and DRD3 antagonist 12.7.
For Cc1ccc(C(C)C)c(OCC(=O)Nc2ccc3c(c2)nc(CN2CCCC2)n3C)c1 the results were D3 ag -12.2, D1 antag -24.7, D1 ag 5.1, D1 PAM -14.9 and DRD3 antagonist -67.0*.
O=C(NCc1ccc(Cl)cc1)NC1COc2ccccc2C1 (stereo not given) was read as D3 ag -9.0, D1 antag -10.2, D1 ag 4.5 and D1 PAM -2.0.
CCOc1ccccc1Nc1nnc(SCC(=O)NC2CC2)s1 was read as D3 ag 0.7 and DRD3 antagonist 22.4.
CC(C)(C)OC(=O)Cc1nnc(-c2nc3ccccc3[nH]2)s1 was read as D1 antag 1.5, D1 ag 6.7 and D1 PAM 24.1.
Screening Cc1ccc(Nc2cc(C(=O)NCc3cccs3)c3ccccc3n2)c(C)c1 returned D3 ag -12.3, D1 antag -27.5, D1 ag -1.4 and D1 PAM 0.5.
COc1cccc(OCCCn2ccnc2)c1 was read as D3 ag 5.6, D1 antag -9.2, D1 ag 4.8, D1 PAM 4.6 and DRD3 antagonist 4.1.
`CC(C)CN(C(=O)Cn1nnc(-c2ccc(F)cc2)n1)C1CCS(=O)(=O)C1` (stereo not given) gave D3 ag -1.3, D1 antag -0.4, D1 ag 2.1, D1 PAM -3.1 and DRD3 antagonist 14.6.
CCCn1c(N)c(C(=O)CSc2n[nH]c(-c3ccc(C)cc3)n2)c(=O)[nH]c1=O was read as D3 ag 0.8, D1 antag -1.1, D1 ag 3.4, D1 PAM -1.4 and DRD3 antagonist -12.0.
Screening CCCCC(=O)NC(NC(=S)N1CCOCC1)C(Cl)(Cl)Cl (stereo not given) returned D3 ag 4.2, D1 antag -34.0*, D1 ag 4.8, D1 PAM 5.4 and DRD3 antagonist -2.8.
For Cc1cc(OCC(=O)Nc2ccc(S(=O)(=O)N3CCN(C)CC3)cc2)ccc1Br the results were D3 ag -1.9, D1 antag -71.8*, D1 ag 32.7*, D1 PAM -1.0 and DRD3 antagonist -14.1.
For COc1cccc(CNC(=O)C(=O)NCC(c2cccs2)S(=O)(=O)c2cccs2)c1 (stereo not given) the results were D3 ag 12.9, D1 ag 5.7 and D1 PAM -2.6.
Screening COc1ccc([N+](=O)[O-])cc1NC(=O)C(C)N(C)Cc1ccc(Br)cc1 (stereo not given) returned D3 ag -24.0, D1 antag -6.5, D1 ag -0.2, D1 PAM -13.7 and DRD3 antagonist -64.3*.
`Cc1cccc(/C=C/C(=O)c2ccc([N+](=O)[O-])o2)c1` gave D3 ag -5.8, D1 antag -10.7, D1 ag 0.2, D1 PAM -6.7 and DRD3 antagonist -58.4*.
For S=C(Nc1cc(Cl)cc(Cl)c1)NC1CCN(Cc2ccccc2)CC1 the results were D3 ag -14.1, D1 antag -15.3, D1 ag 18.7, D1 PAM 0.8 and DRD3 antagonist -93.9*.
`CC(C)c1nc2c(c(=O)c3ccccc3n2C)c(=O)n1CCc1ccccc1` gave D3 ag 3.1, D1 antag 6.2, D1 ag 92.9*, D1 PAM 14.4 and DRD3 antagonist 4.7.
For Cc1nn(-c2ccccc2)c(/N=C/c2ccc(O)cc2)c1-c1ccccc1 the results were D3 ag 3.8, D1 antag -43.7*, D1 ag 0.6, D1 PAM -8.5 and DRD3 antagonist 15.9.
Screening CCOC(=O)C1CCN(Cc2cnc(NC(=O)OC)s2)CC1 returned D3 ag 10.7, D1 antag 0.3, D1 ag 3.2, D1 PAM -6.2 and DRD3 antagonist -6.5.
`CCNC(=S)N/N=C(\C)c1ccc2ccccc2c1` gave D1 antag 16.8, D1 ag -5.2 and D1 PAM 2.2.
O=C(/C=C/c1cccc(Br)c1)NC1CCN(Cc2ccccc2)CC1 was read as D3 ag -9.3, D1 antag -4.0, D1 ag 9.4, D1 PAM -6.4 and DRD3 antagonist -60.8*.
Screening COc1ccc2c(c1)c(C(C)=O)c(C)n2-c1ccccc1OC returned D3 ag -4.4 and DRD3 antagonist -3.8.
